Compound activity as filed in PubChem BioAssay.
An excerpt weighted towards active compounds, which were near 6.9% of everything screened.
JNK3 inh – JNK3 (human) kinase inhibition; 60,000 tested, 0.61% active; purified JNK3 kinase activity, HTS; inhibition, % at 8 µM; in the data active means inhibition above about 17%;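 further: 0% = DMSO and 100% = reference inhibitor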
M1 antagonist – antagonists of rat M1 muscarinic receptor; P08482; 64,000 tested, 3.4% active; CHO-M1 cells, Fluo-4 calcium, ACh EC80 antagonist mode; active compounds read low; B-score at 10 µM;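 active means calcium fluorescence response, raw or row-and-column corrected B-score, differing from the plate sample mean either way at a set confidence level, mostly lower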
M1 ag – agonists of M1 muscarinic receptor | CHO-M1 cells, Fluo-4 calcium fluorescence, agonist mode; active compounds read high | B-score at 10 µM | 64,000 tested, 3% active;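 active means fluorescence rise, raw or as B-score row- and column-corrected plate score, outside the 99.7% band of its plate's samples, either direction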
FXIa inh mix – blocks human factor XIa in pooled compound mixtures; P03951; 62,000 tested, 0.19% active; inhibition, % at 5 µM; purified FXIa, fluorogenic substrate; AID 680;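 further: each value is inhibition by a whole ten-compound pool holding the compound; 0% = enzyme with no mixture and 100% = wells lacking enzyme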
HER2 expr 66K – inhibitors of human Her2 kinase expression; HER2 level % of control, % at 10 µM; AID 645; P04626; SKBR-3 HER2 protein level, AlphaScreen, 18-24 h; active compounds read low; 65,000 tested, 0.69% active;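 active means HER2 level under 5% of the carrier-only control; inconclusive means no clear call, values can overlap the other calls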;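 further: 100% = DMSO carrier and 0% = 500 nM PU-H71 HSP90 inhibitor; lower value means stronger loss of Her2 protein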
Target sequence (P04626 whole entry, looked up): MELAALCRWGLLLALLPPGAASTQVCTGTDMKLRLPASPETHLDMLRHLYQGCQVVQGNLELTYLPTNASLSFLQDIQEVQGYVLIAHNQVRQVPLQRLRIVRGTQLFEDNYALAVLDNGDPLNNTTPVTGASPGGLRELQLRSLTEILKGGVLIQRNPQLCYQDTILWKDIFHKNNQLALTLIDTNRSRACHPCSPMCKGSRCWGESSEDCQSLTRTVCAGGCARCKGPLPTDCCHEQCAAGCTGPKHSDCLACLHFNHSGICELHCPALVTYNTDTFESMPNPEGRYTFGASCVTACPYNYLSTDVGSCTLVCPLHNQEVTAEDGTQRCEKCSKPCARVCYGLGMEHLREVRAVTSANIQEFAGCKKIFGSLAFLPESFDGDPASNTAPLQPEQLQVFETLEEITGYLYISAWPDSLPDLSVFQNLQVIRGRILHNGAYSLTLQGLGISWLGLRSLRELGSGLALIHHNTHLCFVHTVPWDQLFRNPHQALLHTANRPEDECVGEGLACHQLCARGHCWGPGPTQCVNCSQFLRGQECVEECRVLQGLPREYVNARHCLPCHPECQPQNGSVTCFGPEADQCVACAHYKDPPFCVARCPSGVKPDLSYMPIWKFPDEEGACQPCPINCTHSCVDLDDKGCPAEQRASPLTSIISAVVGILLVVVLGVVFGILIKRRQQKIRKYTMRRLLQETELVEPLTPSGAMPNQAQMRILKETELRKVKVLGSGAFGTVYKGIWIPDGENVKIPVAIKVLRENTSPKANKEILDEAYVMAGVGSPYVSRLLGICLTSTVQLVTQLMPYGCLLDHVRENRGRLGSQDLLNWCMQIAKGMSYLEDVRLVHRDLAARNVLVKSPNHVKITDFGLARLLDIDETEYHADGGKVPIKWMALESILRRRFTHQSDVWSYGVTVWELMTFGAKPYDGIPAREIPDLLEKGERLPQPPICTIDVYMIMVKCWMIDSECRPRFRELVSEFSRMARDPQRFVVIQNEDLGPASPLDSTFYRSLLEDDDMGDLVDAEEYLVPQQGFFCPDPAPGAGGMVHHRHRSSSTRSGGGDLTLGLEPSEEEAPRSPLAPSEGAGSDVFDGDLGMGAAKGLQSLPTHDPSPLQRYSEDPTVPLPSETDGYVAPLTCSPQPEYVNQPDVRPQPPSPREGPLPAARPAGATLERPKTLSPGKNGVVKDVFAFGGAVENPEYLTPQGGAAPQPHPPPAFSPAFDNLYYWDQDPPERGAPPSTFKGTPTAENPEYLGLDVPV
FXIIa inh mix – factor XIIa (human) inhibition, mixture screen; P00748; purified FXIIa, fluorogenic substrate, pooled mixtures; inhibition, % at 5 µM; 62,000 tested, 0.2% active; AID 684;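 further: 0% = enzyme without compound and 100% = no enzyme blank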
M1 agonist conf – rat M1 muscarinic agonism, confirmation; shares compounds with M1 ag; CHO-M1 cells, Fluo-4 calcium fluorescence, agonist mode; actives lie on both sides; fluorescence change (max-min) at 10 µM; 1,700 tested, 19% active;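 active means fluorescence change differs from the solvent-only DMSO control mean at a set confidence level in both duplicate runs; inconclusive means differs from solvent-only control mean in just one of two runs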;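 further: an EC20 dose of acetylcholine follows compound addition during the same imaging run; raw fluorescence intensity difference in instrument units with no normalization to controls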
M4 agonist ctr – rat M4 muscarinic agonism, M1 counter-screen. CHO M4/Gqi5 cells, Fluo-4 calcium fluorescence, agonist mode; actives lie on both sides. 1,700 tested, 9% active. shares compounds with M1 ag. AID 1741. fluorescence change (max-min) at 10 µM;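 active means fluorescence change differing from the plate's solvent-only control wells at 99.7% confidence in both duplicates, whether higher or lower; inconclusive means differs from solvent controls in only one of two duplicates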
M1 antag confirm – M1 muscarinic receptor (rat) antagonism, confirmed; calcium response (max-min fluorescence) at 10 µM; 1,700 tested, 43% active; AID 677; CHO-M1 cells, Fluo-4 calcium, ACh EC80 antagonism; active compounds read low; shares compounds with M1 antagonist;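 active means calcium response below the same-plate mean of wells given acetylcholine alone at its 80%-effect dose, minus 3 SD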;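 further: raw fluorescence intensity difference in arbitrary instrument units and not normalized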
mGluR4 antag – acts on human mGluR4 in M1 antagonist selectivity test; CHO-mGluR4 calcium flux, Fluo-4 fluorescence, glutamate EC80; active compounds read low; shares compounds with M1 antagonist; AID 678; fluorescence response (max-min) at 10 µM; 1,700 tested, 0.9% active;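 active means fluorescence response below the plate's average for near-maximal glutamate wells, less 3 SD of those wells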;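 further: raw unnormalized fluorescence span taken in the window right after glutamate addition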
An asterisk follows results filed as active; u = inconclusive; x = no result shown. Unless noted, no stated cut-off is given here; in the data, active means inhibition above about 20% (passing the limit was not always enough); inactive means the rest.

SMILES	JNK3 inh	M1 antagonist	M1 ag	FXIa inh mix	HER2 expr 66K	FXIIa inh mix	M1 agonist conf	M4 agonist ctr	M1 antag confirm	mGluR4 antag
CCOC(=O)N1CCN(C(=O)CSc2nnc(-c3ccc(C)c(C)c3)o2)CC1	-4	-0.49	0.0053	-1	82	0	x	x	x	x
COc1ccc2c(c1)OC13CCN(C)CC1C2C(C(=O)c1ccc(F)cc1)C(=O)N3 (stereo not given)	-4	0.02	-0.068	25	92	3	x	x	x	x
COCCN1C(=O)C(CC(=O)Nc2ccc(C(=O)O)cc2)SC1=Nc1ccccc1 (stereo not given)	x	0.31	0.08	-5	71	2	x	x	x	x
CCS(=O)(=O)N1CCC(C(=O)NCCCN2CCC(Cc3ccccc3)CC2)CC1	-2	-1.4	-1.5	-2	106	1	x	x	x	x
N=c1sccn1CC(=O)Nc1cccc(Oc2ccccc2)c1	2	-2.4*	0.88	4	121	6	x	x	381*	238
O=C(Nc1ccc(Cl)cc1)N(Cc1cccnc1)Cc1ccco1	-5	-0.52	-0.26	13	111	1	x	x	x	x
CN(C)CCNc1nc2c(c(=O)[nH]c(=O)n2C)n1CC(O)COc1ccc(Cl)cc1Cl (stereo not given)	1	0.016	4.2*	6	90	5	-7.6	-24	x	x
O=S(=O)(Nc1ccc2nc(C(F)(F)F)[nH]c2c1)c1ccccc1	-1	-0.22	2.4*	-2	106	6	-20	-32	x	x
C=C(C)Cn1c(CCCNC(=O)C(C)(C)C)nc2ccccc21	x	1	-0.015	12	199	5	x	x	x	x
NC(=O)C1CCN(C(=O)CSc2nc3c(c(-c4ccccc4)n2)CCCC3)CC1	1	-0.49	0.31	-9	107	10	x	x	x	x
Cc1cccc(N=C(N2CCOCC2)P(=O)(N2CCOCC2)N2CCOCC2)c1	x	-0.09	0.081	-4	x	3	x	x	x	x
O=C(C1CCN(S(=O)(=O)c2cccc3nsnc23)CC1)N1CCN(c2ccccc2F)CC1	2	0.011	5.6	7	87	6	x	x	x	x
CCOC(=O)c1sc(C)c2c1NC(C)(c1cccs1)NC2=O (stereo not given)	7	0.42	0.71	0	93	3	x	x	x	x
O=C(c1ccco1)N1CCN(CCCCN2C(=O)c3ccccc3C2=O)CC1	x	-1.4*	-0.47	3	96	13	x	x	637	227
CCOCCCNC(=O)c1cc2c(-c3ccc(Cl)cc3)nn(C)c2s1	5	0.58	-0.15	8	27	-31	x	x	x	x
O=C(Cc1coc2ccc3ccccc3c12)N1CCN(c2ncccn2)CC1	3	-3.3*	-0.76	6	93	2	x	x	589	240
CCn1c(C)csc1=NC(=O)c1ccccc1	3	-0.52	-0.46	8	124	6	x	x	x	x
CCOc1ccc2nc(N3CCCC(C(=O)NCCCN4CCOCC4)C3)sc2c1 (stereo not given)	-4	1	2.1*	2	88	3	6.7	-38	x	x
Cc1noc(/C=C/N(C)C)c1S(=O)(=O)N1CCCC(C(=O)NCCC2=CCCCC2)C1 (stereo not given)	-3	1.4	-0.093	7	77	13	x	x	x	x
O=C(O)c1cc(-c2ccco2)nc2ccc(Br)cc12	11	-17*	-2.5*	12	74	-17	-2.5	5.1	659	231
Cn1c(N)c(C(=O)COC(=O)C2(c3cccc(F)c3)CCCC2)c(=O)n(C)c1=O	-4	-2.8*	-0.45	6	83	-17	x	x	630	208
C=CCOC(=O)C(C#N)c1nc2ccccc2nc1N1CCC(C(=O)OCC)CC1 (stereo not given)	-3	0.19	5.1*	x	138	x	-2.8	u	x	x
Cc1cc(Cn2ccnc2)c(C)cc1Cn1ccnc1	0	-2*	-0.41	8	108	5	x	x	559	266
COc1ccccc1/C=c1\sc2nc(-c3ccco3)nn2c1=O	1	0.097	1.5	4	51	2	x	x	x	x
CN1C(=S)SC(/[N+]([O-])=C\c2ccco2)C1(C)C (stereo not given)	-1	-0.24	-0.0083	1	89	3	x	x	x	x
SMILES	JNK3 inh	M1 antagonist	M1 ag	FXIa inh mix	HER2 expr 66K	FXIIa inh mix	M1 agonist conf	M4 agonist ctr	M1 antag confirm	mGluR4 antag
Cc1cc(NCCCN2CCOCC2)n2nc(C)c(-c3ccccc3)c2n1	-2	-0.084	0.93	-33	75	2	x	x	x	x
Cc1ccc(CC2C(=O)N(c3ncccn3)C(=O)C2C)cc1 (stereo not given)	8	-7*	-3.7*	4	94	14	-27	-34	610	254
CCC(C)[C@H](NC(=O)NCC1CCCO1)C(=O)OC (stereo not given in full)	1	1	5*	8	88	3	-1.9	-9.1	x	x
COc1ccc(CN(C2CCCC2)S(=O)(=O)c2ccc(-n3cnnn3)c(OC)c2)cc1OC	x	-0.17	1.6	2	115	11	x	x	x	x
COC(=O)c1ccc(C2CC(=O)Nc3cc(OC)c(OC)c(OC)c32)cc1 (stereo not given)	-5	0.14	-0.63	4	101	5	x	x	x	x
Cc1ccc(C)c2[nH]c(=O)c(CN(Cc3ccco3)C(=O)Nc3ccccc3)cc12	-2	-0.37	5.2*	2	117	11	-13	-47	x	x
CC1CCCCC1n1c(=S)[nH]c2ccccc2c1=O (stereo not given)	x	-0.54	0.034	10	104	11	x	x	x	x
CCCN1CCN(CCCNC(=O)c2cc3c(=O)n(C)c4ccccc4c3n2C)CC1	5	-4.3*	-3.1*	1	95	6	u	-36	497	215
Cc1cc(C(=O)N2CCN(C(c3ccccc3)c3ccccc3)CC2)no1	-4	-3*	0.14	13	90	-4	x	x	301*	198
COc1ccc(-n2c3c(cc(C(=O)Nc4ccc5c(c4)C(=O)NC5=O)c2=O)C(=O)CCC3)cc1	2	0.055	1.2	4	91	0	x	x	x	x
N=c1c2c3c(sc2nc2n1CCCCC2)CCCCC3	x	-19*	-3.3*	4	x	2	-24*	-37	15*	281
O=C(O)C1C2C=CC(C2)C1C(=O)NC1CCN(Cc2ccccc2)CC1 (stereo not given)	-5	-0.08	-0.015	0	141	2	x	x	x	x
CCN1CCN(Cc2ccccc2NC(=O)Nc2ccc(C)cc2)CC1	0	-1	-0.46	8	91	4	x	x	x	x
